Among the data in PubChem BioAssay (NCATS) are outcome and Potency values, retold here.

Test [1] can be described thus: Cytometric Cell-Based qHTS for Inhibitors of the mTORC1 Signaling Pathway in MEF (Tsc2-/-, p53-/-) Cells (AID 2660).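 Note: Tsc2 and p53 null MEFs carrying empty vector with compound for 24 h; percent of cells above a phospho-rpS6 to PI ratio cutoff in each well; series mostly up to about 38 µM.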 Summed up: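 Readout: Alexa-488 phospho-rpS6 (Ser235/236) intensity divided by PI intensity, thresholded against 7.5 nM rapamycin wells and reported as % positive cells. PI cell count served as the viability measure. Compound exposure was 24 hrs at 37 degree Celsius.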

The nature of test [2]: High Content Imaging Cell-Based qHTS for Inhibitors of the mTORC1 Signaling Pathway in MEF (Tsc2-/-, p53-/-) Cells (AID 2666).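 Note: percent of cells scored positive for phospho-rpS6 Ser235/236 immunostaining by imaging.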 Summed up: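 Tsc2-/-, p53-/- MEFs (empty-vector stable) grown in DMEM + 10% FBS were exposed to compounds for 24 hrs at 37 degree Celsius, fixed, and stained with Alexa-488 anti-phospho-rpS6 Ser235/236 plus Hoechst. Imaging gave the percentage of positive cells per well.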
(In general: qHTS replaces the single test concentration by a dilution series.)

The nature of test [3]: High Content Imaging Cell-Based qHTS for Inhibitors of the mTORC1 Signaling Pathway in MEF Cells (AID 2667).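 Note: Tsc2-/- p53-/- MEFs stably re-expressing wild-type Tsc2 exposed 24 h; series mostly up to about 38 µM.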 In short, it runs like this:
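Tsc2-/-, p53-/- MEFs stably re-expressing WT Tsc2, grown in DMEM + 10% FBS, were treated with compounds for 24 hrs at 37 degree Celsius, fixed, and stained with Alexa-488 phospho-rpS6 Ser235/236 antibody plus Hoechst; results given as % positive cells.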

A short description of test [4]: Cytometry Cell-Based qHTS for Inhibitors of the mTORC1 Signaling Pathway in MEF cells (AID 2668).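 Note: Tsc2-/- p53-/- mouse embryonic fibroblasts stably re-expressing wild-type Tsc2; percent cells positive for phospho-rpS6 Ser235/236 relative to propidium iodide stain; series mostly up to about 38 µM.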 Summed up: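 MEFs (Tsc2-/-, p53-/- stably expressing WT Tsc2) treated 24 h at 37 degree Celsius, fixed, stained with Alexa-488 anti-phospho-rpS6 Ser235/236 and propidium iodide; Acumen laser scanning. Reported as % positive cells, phospho-S6 normalized to PI.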
The target of test [5] is Ubiquitin carboxyl-terminal hydrolase 2 (Homo sapiens) (UniProt O75604). Briefly: qHTS Validation Assay for Inhibitors of Ubiquitin-specific Protease USP2a Using CHOP2 as the Reporter (AID 463106). Summed up: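 Readout was coupled fluorescence (Ex 485/Em 531 nm), read 60 min after adding 25 nM final Ub-CHOP2 and 25 nM reporter substrate. Beforehand, 10 nM final USP2 core had 30 min at RT with compound in pH 8.0 buffer. Curves were fitted after normalization to NEM and flagged for artifacts using time-zero reads.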
Sequence of Ubiquitin carboxyl-terminal hydrolase 2 (Homo sapiens) (O75604 whole entry, looked up): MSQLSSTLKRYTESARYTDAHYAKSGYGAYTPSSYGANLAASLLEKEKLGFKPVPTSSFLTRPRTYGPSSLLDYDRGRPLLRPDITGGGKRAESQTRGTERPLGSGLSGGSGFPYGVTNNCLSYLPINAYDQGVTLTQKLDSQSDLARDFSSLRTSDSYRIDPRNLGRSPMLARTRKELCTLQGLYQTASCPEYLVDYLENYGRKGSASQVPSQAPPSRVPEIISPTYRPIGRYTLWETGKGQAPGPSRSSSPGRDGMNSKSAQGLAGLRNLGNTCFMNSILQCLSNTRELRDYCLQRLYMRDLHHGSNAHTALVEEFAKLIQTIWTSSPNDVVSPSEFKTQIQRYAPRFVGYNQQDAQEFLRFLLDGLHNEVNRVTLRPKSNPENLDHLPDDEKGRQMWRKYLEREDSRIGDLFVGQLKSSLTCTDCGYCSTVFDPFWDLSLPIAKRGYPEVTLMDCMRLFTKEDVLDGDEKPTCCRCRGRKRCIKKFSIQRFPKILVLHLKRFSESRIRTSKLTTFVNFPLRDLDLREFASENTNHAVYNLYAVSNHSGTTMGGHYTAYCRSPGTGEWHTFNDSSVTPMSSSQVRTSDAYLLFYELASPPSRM

The target in test [6] is DNA polymerase III PolC-type (Bacillus subtilis (strain 168)) (UniProt P13267). Kind of test: qHTS Validation Assay for the Inhibitors of DNA Replication in Gram-Positive Bacteria (AID 485295).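 Note: PicoGreen fluorescence of double-stranded DNA made on primed circular M13 template; series mostly up to about 57 µM.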 Summed up: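 Reconstituted B. subtilis Pol III holoenzyme (PolC, beta clamp, SSB, primase) preincubated with compound, then M13Gori single-stranded circular template with dNTPs/NTPs added; room temperature reaction. Stopped with EDTA/PicoGreen; dsDNA fluorescence read, EDTA as full-inhibition control.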
Sequence of DNA polymerase III PolC-type (Bacillus subtilis (strain 168)) (P13267 whole entry, looked up): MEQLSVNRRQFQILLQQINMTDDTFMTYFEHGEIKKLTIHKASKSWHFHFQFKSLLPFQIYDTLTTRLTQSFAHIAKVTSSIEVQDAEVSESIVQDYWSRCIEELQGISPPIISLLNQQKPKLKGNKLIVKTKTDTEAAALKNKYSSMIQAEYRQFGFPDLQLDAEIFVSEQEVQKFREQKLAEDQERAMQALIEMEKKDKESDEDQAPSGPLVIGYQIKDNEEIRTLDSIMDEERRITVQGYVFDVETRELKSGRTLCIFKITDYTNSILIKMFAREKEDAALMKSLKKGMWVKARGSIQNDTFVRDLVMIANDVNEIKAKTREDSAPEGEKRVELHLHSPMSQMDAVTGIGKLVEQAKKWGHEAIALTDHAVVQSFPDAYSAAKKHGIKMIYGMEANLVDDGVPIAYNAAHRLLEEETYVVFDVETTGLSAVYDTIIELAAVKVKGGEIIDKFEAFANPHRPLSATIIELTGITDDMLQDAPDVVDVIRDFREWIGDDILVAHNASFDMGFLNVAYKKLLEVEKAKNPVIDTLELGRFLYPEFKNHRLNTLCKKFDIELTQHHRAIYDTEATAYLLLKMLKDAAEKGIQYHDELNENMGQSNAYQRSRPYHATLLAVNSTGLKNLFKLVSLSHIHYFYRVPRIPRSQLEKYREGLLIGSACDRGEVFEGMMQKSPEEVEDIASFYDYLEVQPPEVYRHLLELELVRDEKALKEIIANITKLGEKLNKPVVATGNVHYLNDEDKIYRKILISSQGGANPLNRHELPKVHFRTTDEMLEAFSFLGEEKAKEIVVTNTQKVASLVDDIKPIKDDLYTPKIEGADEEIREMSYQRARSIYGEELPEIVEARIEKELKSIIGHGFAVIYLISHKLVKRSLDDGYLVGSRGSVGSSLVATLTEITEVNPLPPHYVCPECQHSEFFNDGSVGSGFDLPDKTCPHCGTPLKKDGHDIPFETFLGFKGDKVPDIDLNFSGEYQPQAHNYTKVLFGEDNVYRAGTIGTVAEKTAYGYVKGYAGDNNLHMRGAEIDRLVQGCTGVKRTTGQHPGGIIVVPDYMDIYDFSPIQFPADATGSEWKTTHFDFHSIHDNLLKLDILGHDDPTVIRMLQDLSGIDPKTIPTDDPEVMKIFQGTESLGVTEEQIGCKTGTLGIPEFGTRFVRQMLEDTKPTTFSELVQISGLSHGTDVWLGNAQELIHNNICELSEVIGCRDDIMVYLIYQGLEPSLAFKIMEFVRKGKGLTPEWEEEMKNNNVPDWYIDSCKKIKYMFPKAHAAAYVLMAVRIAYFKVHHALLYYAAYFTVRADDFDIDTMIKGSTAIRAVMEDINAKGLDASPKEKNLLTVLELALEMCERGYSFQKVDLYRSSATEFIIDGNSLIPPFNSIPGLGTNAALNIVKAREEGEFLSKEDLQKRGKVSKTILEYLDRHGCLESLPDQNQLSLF

The target of test [7] is Tumor susceptibility gene 101 protein (Homo sapiens) (UniProt Q99816). Kind of test: qHTS Validation Assay for Iinhibitors of HIV-1 Budding by Blocking the Interaction of PTAP/TSG101 (AID 485342; calls by dose curve). In short, it runs like this: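 Tsg101 binding domain (10 uM) with FITC-labeled PTAP peptide (50 nM) in HEPES pH 7.5 buffer, 20 min at r.t. with compounds. Binding measured by fluorescence polarization.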
Sequence of Tumor susceptibility gene 101 protein (Homo sapiens) (Q99816 whole entry, looked up, the tested form may be a part): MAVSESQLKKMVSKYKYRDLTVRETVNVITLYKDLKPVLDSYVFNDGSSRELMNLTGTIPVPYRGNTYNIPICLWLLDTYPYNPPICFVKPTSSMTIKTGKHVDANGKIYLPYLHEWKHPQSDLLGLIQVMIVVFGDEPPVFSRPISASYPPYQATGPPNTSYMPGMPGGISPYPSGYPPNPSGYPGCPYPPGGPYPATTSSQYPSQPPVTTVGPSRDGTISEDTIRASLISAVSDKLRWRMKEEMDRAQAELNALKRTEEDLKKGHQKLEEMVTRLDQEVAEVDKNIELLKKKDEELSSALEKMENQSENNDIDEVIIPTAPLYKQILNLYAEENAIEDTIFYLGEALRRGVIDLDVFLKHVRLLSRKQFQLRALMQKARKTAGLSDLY

Test [8] can be described thus: qHTS Validation Assay to Find Inhibitors of Chronic Active B-Cell Receptor Signaling (AID 485345; active = well fitted curve in the direction sought with a large enough effect in the main read-out, with a control signal flat, not every such curve was filed as active). In short, it runs like this: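 Read-out: ratio of filter-corrected green (IkappaBalpha fusion) to red (native) luciferase signal in doxycycline-induced TMD8 cells after 4 h at 37C. Titration spanned 46 uM–3 nM; Data were normalised to basal cells and 10 uM MG-132 wells.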

The target in test [9] is Beta-2 adrenergic receptor (Homo sapiens) (UniProt P07550). Briefly: qHTS validation assay of beta-arrestin-biased ligands of beta2-adrenergic receptor (AID 485366). In short, it runs like this:
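Agonist activity is measured as luciferase luminescence downstream of beta-arrestin recruitment to recombinant beta2-AR in Tango cells. Exposure lasts 18 hr at 37 degrees C, and curves are categorized by r2, response size and activity.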

Test [10] in a line: qHTS for differential inhibitors of proliferation of Plasmodium falciparum line W2 (AID 1883).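 Note: potency is the fitted concentration of half-maximal effect; parasites grown with compound for 72 h before lysis and staining.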 The note with it: Potency: Plasmodium falciparum W2 proliferation inhibition.
Test [11] is described as follows: qHTS for differential inhibitors of proliferation of Plasmodium falciparum line HB3 (AID 1886).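 Note: potency is the fitted concentration of half-maximal effect; parasites grown with compound for 72 h before SYBR Green readout.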 The note with it: Potency: Plasmodium falciparum HB3 proliferation inhibition.
Test [12] deals with Ferritin light chain (Equus caballus) (UniProt P02791). Kind of test: qHTS Validation Assay for Identification of Novel General Anesthetics (AID 2323). Note: series mostly up to about 77 µM. Summed up: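 Horse-spleen apoferritin (10 uM) in PBS with 50% saturated 1-aminoanthracene; compounds pin-transferred, 10 min at room temperature. Fluorescence read at 380/535 nm, normalized to free 1-AMA and 1-AMA/apoferritin values; four-parameter Hill fit.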
Sequence of Ferritin light chain (Equus caballus) (P02791 2-175 limits assumed): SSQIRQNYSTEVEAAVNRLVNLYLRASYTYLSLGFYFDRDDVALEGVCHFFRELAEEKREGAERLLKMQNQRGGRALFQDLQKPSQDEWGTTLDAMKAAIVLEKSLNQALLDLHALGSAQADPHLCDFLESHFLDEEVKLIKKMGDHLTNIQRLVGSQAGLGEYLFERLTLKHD

Test [13] addresses ATP-dependent DNA helicase Q1 (Homo sapiens) (UniProt P46063). Briefly: qHTS Validation Assay for Inhibitors of RecQ-Like Dna Helicase 1 (RECQ1) (AID 2353). In short, it runs like this:
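RECQ1T1 50 nM; forked duplex (20 bp + 30-nt ss tails) 200 nM, ATP 2 mM final; pH 8.0, 2 mM MgCl2, 2.5 ug/ml poly(dI-dC); 15 min compound preincubation; discontinuous kinetic read over 2 h at RT.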

Test [14] can be described thus: Validation screen for small molecules that induce DNA re-replication in MCF 10A normal breast cells (AID 463097). Note: potency is the fitted concentration of half-maximal effect; nearly all actives have a fitted effect of over 60% in size. Summed up:
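MCF 10A cells exposed to compound 48 hr at 37 C, 5% CO2, then Hoechst-stained 40 min. Laser-scanning imaging of nuclear DNA content (405 nm ex, 500-530 nm em); re-replication scored as rise in nuclei with elevated fluorescence intensity.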

Inconclusive results are not listed. The source made the active and inactive calls. Unless noted, calls come from the whole dose curve; as a rule, active = well fitted curve in the direction sought with a large enough effect; inconclusive = small, poorly fitted or top-dose-only effect, or another doubt; inactive = no such curve, though single readings can be large; an effect the other way counts as inactive or inconclusive.

Sequence of Beta-2 adrenergic receptor (Homo sapiens) (P07550 whole entry, looked up): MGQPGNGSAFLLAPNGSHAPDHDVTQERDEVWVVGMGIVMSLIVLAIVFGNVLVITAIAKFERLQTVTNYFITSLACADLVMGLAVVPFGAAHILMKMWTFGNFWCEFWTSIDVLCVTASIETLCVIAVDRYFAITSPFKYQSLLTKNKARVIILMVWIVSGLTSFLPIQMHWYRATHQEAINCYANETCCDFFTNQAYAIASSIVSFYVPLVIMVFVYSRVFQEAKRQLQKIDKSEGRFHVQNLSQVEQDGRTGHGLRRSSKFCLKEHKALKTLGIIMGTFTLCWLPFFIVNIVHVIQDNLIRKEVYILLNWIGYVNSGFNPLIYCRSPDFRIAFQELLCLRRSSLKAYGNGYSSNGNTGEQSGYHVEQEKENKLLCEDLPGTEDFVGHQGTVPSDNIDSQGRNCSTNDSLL
Sequence of ATP-dependent DNA helicase Q1 (Homo sapiens) (P46063 whole entry, looked up): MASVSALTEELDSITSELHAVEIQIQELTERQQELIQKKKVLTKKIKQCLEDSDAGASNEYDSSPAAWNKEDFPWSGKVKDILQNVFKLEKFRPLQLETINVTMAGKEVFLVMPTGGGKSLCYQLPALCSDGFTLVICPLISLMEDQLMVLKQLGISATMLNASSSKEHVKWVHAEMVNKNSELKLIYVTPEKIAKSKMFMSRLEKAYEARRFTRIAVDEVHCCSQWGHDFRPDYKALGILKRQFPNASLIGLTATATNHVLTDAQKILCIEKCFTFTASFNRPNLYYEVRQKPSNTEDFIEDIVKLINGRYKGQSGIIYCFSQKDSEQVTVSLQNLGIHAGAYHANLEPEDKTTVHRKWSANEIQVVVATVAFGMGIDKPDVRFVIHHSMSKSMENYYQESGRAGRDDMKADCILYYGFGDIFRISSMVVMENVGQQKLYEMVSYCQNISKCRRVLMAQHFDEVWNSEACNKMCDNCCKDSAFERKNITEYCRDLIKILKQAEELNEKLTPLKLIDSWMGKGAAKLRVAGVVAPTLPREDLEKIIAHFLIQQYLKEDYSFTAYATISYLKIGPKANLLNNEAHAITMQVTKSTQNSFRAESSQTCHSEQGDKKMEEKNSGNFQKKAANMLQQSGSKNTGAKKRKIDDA

As to `NC[C@@H]1O[C@H](c2ccccc2)Cc2c1ccc(O)c2O`, the result in test [1], in test [7], in test [8] and in test [9] was inactive. For the same molecule, the Potency entry in test [2], in test [3], in test [4], in test [5] and in [6] was “inactive” in each case.
For `C[C@H](NC(=O)/C(C#N)=C/c1ccc(O)c(O)c1)c1ccccc1`, the results for the Potency in [10] and in [11] were 10 µM (active) and 12.6 µM (active), respectively. Also, the outcome in test [1], in test [7], in test [8] and in test [9] was inactive. Also, the Potency entry in test [2], in [3], in test [4], in test [5] and in [6] was “inactive” each time.
As to `O=C1C2C=CC=CC2=NC(=S)N1CCN1CCC(=C(c2ccc(F)cc2)c2ccc(F)cc2)CC1` (configuration not stated), the Potency was 10 µM (active) in test [10] and 7.08 µM (active) in test [14]. The Potency entry in test [12], in test [13], in test [2], in [3], in [4] and in [5] was “inactive” each time. Further, the Potency entry in [6] was “inactive”. In addition, the outcome in [1], in [7], in test [8] and in test [9] was inactive.
`CC(C)[C@@H]1CC[C@@H](C)C[C@@H]1P(=O)(c1ccccc1)c1ccccc1`: the call in [1], in test [7], in test [8] and in [9] was inactive. Further, the Potency result in test [2], in [3], in test [4], in test [5] and in [6] was “inactive” throughout.
